High-throughput results as filed in PubChem BioAssay.
Granule exo inh = blocks lytic granule exocytosis; TALL-104 LAMP-1 surface exposure, flow cytometry; cells stimulated with thapsigargin and PMA; inhibition, % at 10 µM; actives 0.66% (n = 360,000); AID 651702;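 active = inhibition above about 55%, limit read from the data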
TLR4-MyD88 BLA = inhibitors of human TLR4-MyD88 binding; AID 861; actives 0.18% (n = 200,000); inhibition, % at 8.4 µM; HeLa CL3-4 TLR4/MyD88 BLA complementation, FRET ratio; in the data active = inhibition above about 25%;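 also: 0% = vehicle and 100% = reference inhibitor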
Target sequence (O00206 whole entry, looked up): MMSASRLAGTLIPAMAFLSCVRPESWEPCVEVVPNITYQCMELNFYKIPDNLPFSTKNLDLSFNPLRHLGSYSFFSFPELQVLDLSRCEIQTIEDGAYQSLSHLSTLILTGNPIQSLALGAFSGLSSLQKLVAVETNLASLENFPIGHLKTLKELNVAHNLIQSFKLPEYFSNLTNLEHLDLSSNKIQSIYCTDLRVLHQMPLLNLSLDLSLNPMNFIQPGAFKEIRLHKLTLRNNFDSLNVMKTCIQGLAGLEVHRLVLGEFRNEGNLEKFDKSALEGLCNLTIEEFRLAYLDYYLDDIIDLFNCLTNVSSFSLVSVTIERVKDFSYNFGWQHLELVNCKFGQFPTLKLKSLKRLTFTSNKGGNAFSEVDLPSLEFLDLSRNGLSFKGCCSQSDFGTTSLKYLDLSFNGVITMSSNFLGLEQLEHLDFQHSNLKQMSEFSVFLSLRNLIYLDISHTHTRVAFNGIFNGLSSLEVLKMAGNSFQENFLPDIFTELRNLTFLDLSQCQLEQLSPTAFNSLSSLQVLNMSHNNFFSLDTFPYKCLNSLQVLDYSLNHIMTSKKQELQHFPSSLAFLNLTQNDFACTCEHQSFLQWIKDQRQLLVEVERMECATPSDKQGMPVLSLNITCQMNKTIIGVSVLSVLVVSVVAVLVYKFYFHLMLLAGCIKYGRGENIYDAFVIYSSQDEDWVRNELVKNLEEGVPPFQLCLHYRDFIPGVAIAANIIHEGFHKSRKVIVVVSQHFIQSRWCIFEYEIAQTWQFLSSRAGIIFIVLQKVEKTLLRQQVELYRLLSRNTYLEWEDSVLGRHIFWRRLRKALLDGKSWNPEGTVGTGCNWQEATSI
Target sequence (Q99836 whole entry, looked up): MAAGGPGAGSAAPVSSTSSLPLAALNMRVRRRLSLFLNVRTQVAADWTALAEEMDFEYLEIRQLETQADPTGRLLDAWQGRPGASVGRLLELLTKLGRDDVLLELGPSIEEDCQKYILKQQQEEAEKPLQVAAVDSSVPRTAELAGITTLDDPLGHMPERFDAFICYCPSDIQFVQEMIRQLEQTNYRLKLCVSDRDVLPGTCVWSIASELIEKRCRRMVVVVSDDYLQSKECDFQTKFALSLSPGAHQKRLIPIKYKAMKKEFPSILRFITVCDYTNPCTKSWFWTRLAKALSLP
ABHD5-PLIN5 inh = blocks binding of human ABHD5 to perilipin-5; Q00G26+Q8WTS1; Split G. princeps luciferase complementation, luminescence, 4 h; inhibition, % at 4 µM; actives 0.78% (n = 360,000); AID 602281;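 active = inhibition above the mean inhibition across every tested compound plus 3 SD, cut at about 22% in these data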;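 also: 0% = DMSO only wells and the 100% control is not disclosed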
TLR9-MyD88 inh = blocks human TLR9 binding to MyD88; inhibition, % at 4.98 µM; CHO BLA complementation TLR9-MyD88, CCF4 FRET ratio; actives 0.21% (n = 340,000); Q9NR96+Q99836;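 active = inhibition above the mean over all tested compounds plus 3 SD, cut at about 21% in these data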;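 also: 0% = DMSO only wells and 100% = clavulanate BLA inhibitor control wells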
Beta2AR agonist = human beta-2 adrenergic receptor agonism by FAP; P07550; Am2.2-beta2AR cells, FAP receptor internalization, flow cytometry; response, % (concentration not given with the values); actives 0.43% (n = 340,000);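 active = response above a set limit, near 3 SD of response in nonfluorescent compounds, cut at about 42% in these data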
NOD2-RIPK2 inh = blocks binding of human NOD2 to RIPK2. CHO BLA complementation NOD2-RIPK2, CCF4 ratio. inhibition, % at 4.98 µM. actives 0.38% (n = 360,000). AID 624267; in the data active = inhibition above about 21%;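 also: 0% = vehicle only and 100% = reference blocker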
ABHD5-PLIN5 conf = ABHD5-PLIN5 interaction inhibition, confirmed; shares compounds with ABHD5-PLIN5 inh; biochemical ABHD5-PLIN5 interaction, luminescence; inhibition, % at 4 µM; actives 67% (n = 2,200); in the data active = inhibition above about 23%;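 also: 0% = DMSO vehicle wells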
HNF4 counter = counter-screen for ABHD5-PLIN5 inhibitors: HNF4 split-luciferase; shares compounds with ABHD5-PLIN5 inh; HNF4 dimerization, luminescence, biochemical; inhibition, % at 4 µM; actives 77% (n = 2,200); AID 651674;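 active = mean inhibition across replicate wells exceeding the computed hit threshold, cut at about 13% in these data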;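 also: light from luciferase halves that rejoin when HNF4 fusion proteins dimerize; 0% = DMSO only wells and the 100% control is not given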
* hit, by the source's call; . = no result given. The list is not random: actives were taken first. Their share in the collection is about 2%.

SMILES	Granule exo inh	TLR4-MyD88 BLA	ABHD5-PLIN5 inh	TLR9-MyD88 inh	Beta2AR agonist	NOD2-RIPK2 inh	ABHD5-PLIN5 conf	HNF4 counter
COc1ccc(NC(=O)C2CCCN(CCCc3ccccc3)C2)cc1OCC(C)C (configuration not stated)	49	.	39*	5	22	13	22*	15*
COC(=O)c1ccc(/C=C/C(=O)c2ccc(OC)cc2)cc1	-5	-17	8	3	16	1	.	.
C=C1C(=O)[C@@]23[C@H](O)C[C@@H]4C(C)(C)CC[C@H](O)[C@]4(C)[C@@H]2C[C@H](O)[C@@H]1[C@H]3O	8	-11	80*	6	9	-5	89*	99*
CN(CC(=O)N1CCCCCC1)S(=O)(=O)c1ccc(Br)cc1	-7	.	4	-1	0	-7	.	.
COC(=O)c1cc(=O)n(-c2ccccc2)c(=Nc2ccccc2)s1	6	3	38*	-1	18	-2	57*	39*
Cc1nccn1CC(=O)c1ccccc1	-5	.	3	-11	.	2	.	.
O=C(C=Cc1ccccc1)c1cccs1	-5	.	59*	-7	0	2	71*	64*
Cc1ccc(-c2ccc(C3C(C#N)=C(N)Oc4n[nH]c(C)c43)o2)cc1 (configuration not stated)	-2	-2	24*	-1	17	-7	26*	44*
O=C(NC1CCCCC1)Oc1cc2oc(=O)sc2cc1Br	14	.	43*	-9	1	-8	-21	42*
CCOCCCn1c(=NC(=O)c2ccco2)c(C(=O)OCC)cc2c(=O)n3cccc(C)c3nc21	10	.	27*	-12	-6	-2	19	30*
CC(c1nc2ccccc2[nH]1)n1c(=O)c(-c2ccco2)nc2ccccc21 (configuration not stated)	-2	.	52*	.	.	-6	41*	12
Cc1ccc(NC(=O)c2cc(S(=O)(=O)N3CCCCC3)c[nH]2)cc1Cl	-9	.	-5	.	.	-2	.	.
CCCCOCCOC(=O)C1OC1(C)c1ccccc1 (configuration not stated)	0	.	4	-15	.	-2	.	.
CC1(C)CC(=O)/C(=C\c2cccc([N+](=O)[O-])c2)C(C)(C)N1	-1	7	26*	-13	12	6	37*	44*
COc1ccc(Cn2c(SCc3ccc(C)cc3)nc3cc(OC)c(OC)cc3c2=N)cc1Cl	27	-5	3	3	.	5	.	.
CN1C/C(=C\c2ccc(N3CCOCC3)cc2)C(=O)/C(=C/c2ccc(N3CCOCC3)cc2)C1	2	2	30*	6	14	5	53*	42*
O=C1/C(=C/c2cccnc2)CC/C1=C\c1cccnc1	-1	5	42*	-6	0	-17	72*	50*
Cc1sc2ncn(CC(=O)NCc3ccco3)c(=O)c2c1-c1ccc(F)cc1	-3	3	29*	-2	0	8	56*	62*
O=C(O)CN1C(=O)C=CC1=O	13	.	66*	6	.	3	47*	104*
CC1(c2nnnn2-c2ccc3c(c2)OCCO3)CCC(=O)N1CC(F)(F)F (configuration not stated)	0	.	1	.	.	4	.	.
C/C=C/c1ccc(OCCn2nnc3ccccc32)c(OC)c1	0	.	6	-1	13	13	.	.
Oc1cc(NCCN2CCOCC2)cc2cccnc12	-2	.	51*	6	30	-7	-4	4
CCCCCNC(=O)C(c1ccnc2ccccc12)n1c(=O)c(-c2ccccc2)nc2ccccc21 (configuration not stated)	-2	.	1	.	.	3	.	.
O=c1[nH]c2cc3c(cc2cc1CN(CCc1ccccc1)Cc1nnnn1CC1CCCO1)OCO3 (configuration not stated)	-1	-9	-11	5	-9	10	.	.
Cc1ccc(-n2nnnc2Sc2ccc(S(=O)(=O)NCCN(C)C)cc2[N+](=O)[O-])cc1	7	10	31*	-2	36	7	19	34*
SMILES	Granule exo inh	TLR4-MyD88 BLA	ABHD5-PLIN5 inh	TLR9-MyD88 inh	Beta2AR agonist	NOD2-RIPK2 inh	ABHD5-PLIN5 conf	HNF4 counter
Cc1ccc(C)c(OCCCNCc2ccccc2)c1	22	.	8	-4	11	5	.	.
Cc1cc(C)cc(NC(=O)C2CCN(c3cnccn3)CC2)c1	-10	4	-4	2	3	4	.	.
O=C(COc1ccccc1/C=C\c1[nH]c(=O)[nH]c(=O)c1[N+](=O)[O-])Nc1ccccc1	-1	2	30*	5	-5	0	87*	84*
CC1=C(C)CS(=O)N(S(=O)(=O)c2ccccc2)C1 (configuration not stated)	3	-1	58*	7	6	3	72*	101*
COCCN1C(=O)CN(S(C)(=O)=O)CC1(C)C(=O)NCc1ccccc1 (configuration not stated)	4	.	-6	.	.	-12	.	.
CCOC(=O)N1CCN(C(=O)C[C@@H]2C[C@@]3(C(=O)OCC)CCC=C3N(Cc3ccc(Cl)cc3Cl)C2=O)CC1	8	.	26*	.	.	-12	35*	-2
Cc1nc2ccc(C(=O)N(C)Cc3ccco3)cn2c1N(C)C(=O)CCc1ccccc1	-12	.	2	.	.	2	.	.
Nc1ccccc1SC(CC(=O)c1ccccc1)c1ccccc1 (configuration not stated)	-1	.	68*	-17	.	4	0	79*
CC1CC(=Cc2ccc(N)cc2)C(=O)O1 (configuration not stated)	-16	.	-2	5	1	11	.	.
O=C(CC[C@H]1O[C@@H](n2cnc3c(NC(=O)c4ccccc4)ncnc32)[C@H](O)[C@@H]1O)NCc1ccc(OC(F)(F)F)cc1	-2	.	1	.	.	4	.	.
Cn1ncc([N+](=O)[O-])c1C(=O)Nc1ccccc1C#N	8	.	3	-13	.	5	.	.
CCCCNC(=O)C1(C)CCN1C(=O)c1ccc2sccc2c1 (configuration not stated)	-1	.	-3	.	.	-4	.	.
